Test results from PubChem BioAssay AID1778 (Sanford-Burnham Center for Chemical Genomics, 2009).
Among all 290,000 compounds or so, about 260 (0.09%) were called active. The full list was thinned out, with actives kept by preference. Measured potencies and affinities stand elsewhere. A number with no mark means an inactive call. Cut-off read from the data, not from the text of the source: active = inhibition above about 50%; inactive = the rest.

Each compound was assayed against Kappa-type opioid receptor (Homo sapiens) (UniProt P41145) (assay: kappa opioid receptor blockers – cell-based, luminescence, uHTS (AID 1778)). Conditions: KOR beta-arrestin recruitment, antagonist mode, stronger effect = higher value; at 10 µM unless noted.
Kappa-type opioid receptor (Homo sapiens), sequence (P41145 whole entry, looked up): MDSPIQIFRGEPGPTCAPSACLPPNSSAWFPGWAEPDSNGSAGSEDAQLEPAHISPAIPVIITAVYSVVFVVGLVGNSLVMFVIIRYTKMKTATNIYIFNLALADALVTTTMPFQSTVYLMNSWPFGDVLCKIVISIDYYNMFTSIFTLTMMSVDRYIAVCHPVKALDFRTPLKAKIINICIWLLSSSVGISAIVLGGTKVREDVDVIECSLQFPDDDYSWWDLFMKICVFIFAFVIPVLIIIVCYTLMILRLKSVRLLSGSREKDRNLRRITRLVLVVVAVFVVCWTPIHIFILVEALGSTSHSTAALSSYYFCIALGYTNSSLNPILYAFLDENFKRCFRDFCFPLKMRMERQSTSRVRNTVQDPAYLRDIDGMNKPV
Compound Cc1ccccc1CN(C)C(=O)CNC(=O)c1ccc2ccccc2c1 has an inhibition of -14.6%. Work on COc1ccc(C(=O)/C=C/C(=O)N(CC(=O)NC2CCCCC2)Cc2cccs2)c(O)c1 yielded an inhibition of 26.6%. Cc1cccc(C(=O)OCC(=O)Nc2ccc(N3CCCCC3)cc2)c1O showed an inhibition of -7.8%. In the case of CCCc1ccc2oc(C(=O)N(C)CCn3ccnc3C)c(C)c2c1, the inhibition is reported as -19.1% [at 20 µM]. C#CCOCCOCCOCCNc1nc(N2CCN(C(=O)[C@H](C)n3cc(CCCN=C(N)N)nn3)CC2)nc(N2CCN(C(=O)[C@H](CCCCN)n3cc(CCCC)nn3)CC2)n1 was tested, and the inhibition was -17.1%. CN(CC(=O)Nc1ccc(F)c(F)c1F)C(=O)c1ccc(=O)[nH]c1 gave an inhibition of 31.4%. COc1ccc(C[C@@H]2CN3C(=NC[C@@H]3C)N2C[C@H](C)NC(=O)c2ccc(C)c(Br)c2)cc1 showed an inhibition of 40%. For CC1(C)CC(=O)C(N=Nc2cccc(S(=O)(=O)N3CCOCC3)c2)=C(O)C1, the inhibition was -0.5%. With CN1/C(=C\C=O)C(C)(C)c2ccccc21 the inhibition was -23.9%. For Cc1cccc(N(C(=O)c2snc(C(N)=O)c2N)C(C(=O)NC2CCCC2)c2ccncc2)c1 (stereo not drawn), the inhibition was 12.2%. With O=C(c1ccccc1)c1ccc(Sc2ccc([N+](=O)[O-])cc2)cc1 the inhibition was 10.8%. COc1cccc(C(=O)Oc2cc(C)[nH]c(=O)c2[N+](=O)[O-])c1OC showed an inhibition of 6.3%. CC(=O)Nc1ccc(S(=O)(=O)Nc2cccc3cccnc23)cc1 gave an inhibition of -32.6%. With O=C(N/N=C/c1ccoc1)c1cc(Br)ccc1O the inhibition was -13.2%. For Cc1ccc(SCC(=O)N2CCc3ccccc32)cc1, the inhibition was -4.7%. Cc1cccc(NC(=S)NC(NC(=O)OCc2ccccc2)C(Cl)(Cl)Cl)c1 (stereo not drawn) was tested, and the inhibition was -6.6%. Cc1ccc(NC2=C(Cl)C(=O)c3ccccc3C2=O)cc1 gave an inhibition of 37.4%. In the case of COc1ccc(-c2nn(CCC(=O)O)cc2/C=C/C(=O)O)cc1[N+](=O)[O-], the inhibition is reported as 2.1%. With Cc1cc(C)nc(Nc2nc3ccccc3o2)n1 the inhibition was 17.6%. COC(=O)c1ccc(N/N=C/c2cc([N+](=O)[O-])cc(OC)c2O)cc1 showed an inhibition of -4.6%. O=C(c1ccc(CS(=O)(=O)c2ccc(Br)cc2)o1)N1CCN(c2ccc(F)cc2)CC1 gave an inhibition of 3.6%. Work on CCOC(=O)N1CCC(N2CCN(c3cc(C)ccc3C)CC2)CC1 yielded an inhibition of 11.6%. For COc1cc(NC(=O)CN2C(=O)CN(C)C2=O)c(C)cc1[N+](=O)[O-], the inhibition was -7.1%. Work on CCN=c1scc(-c2ccc3c(c2)NC(=O)CO3)n1N=C1CCCC1 yielded an inhibition of 15.3%. CC1(C)Cc2c(c(-c3ccco3)nc3sc4c(NCC5CCCO5)ncnc4c23)CO1 (stereo not drawn) was tested, and the inhibition was -42.4%. With COc1ccc(N2CCN(CCCNC(=O)Cn3c(=O)c4cccn4c4ccccc43)CC2)cc1 the inhibition was 47.8%. O=C(NC(NC(=S)Nc1cccc(C(=O)O)c1)C(Cl)(Cl)Cl)OCc1ccccc1 (stereo not drawn) was tested, and the inhibition was 3.3%. With COc1cccc(NC(=O)C2CCN(C(=O)NC3CCCCC3)CC2)c1 the inhibition was -51.6%. For Cc1sc2nc(-c3ccccn3)[nH]c(=O)c2c1-c1ccccc1, the inhibition was 49.2%. Compound CC(C)CNS(=O)(=O)c1ccc(CCC(=O)N2CCC(C(N)=O)CC2)cc1 has an inhibition of -7.7%. In the case of CC(C(=O)O/N=C(\N)c1ccccn1)c1ccc([N+](=O)[O-])cc1 (stereo not drawn), the inhibition is reported as -1.4%. COc1ccc2nc(N3C(=O)CNC3=S)sc2c1 gave an inhibition of 59.9%. O=C(NC(NC(=S)Nc1cccc(Cl)c1)C(Cl)(Cl)Cl)OCc1ccccc1 (stereo not drawn) was tested, and the inhibition was 5.1%. With COCc1nnc(NC(=O)c2ccc(NC(C)=O)cc2)s1 the inhibition was 21%. With Cn1c(C(=O)NCc2cccnc2)cc2sccc21 the inhibition was 26.2%. With CCn1c(SCC(=O)Nc2nc3c(s2)CCCC3)nc2c1c(=O)n(C)c(=O)n2C the inhibition was -6.8%. In the case of COc1ccc(C(=O)N/C(=C/c2ccco2)C(=O)N2CCCCCC2)cc1, the inhibition is reported as -0.8%. With O=C1CCCC(=NCc2ccco2)C1 the inhibition was -29.5%. In the case of O=C(Nc1nnc(C2=COCCO2)o1)c1cccc(C(F)(F)F)c1, the inhibition is reported as 16%. With COc1ccc(N(CC(=O)Nc2ccc(S(=O)(=O)N3CCOCC3)cc2)S(=O)(=O)c2ccccc2)cc1 the inhibition was -0.6%. In the case of N#CC(C#N)=C1C=CC=CN1/C(=C\c1ccccc1Cl)C(=O)c1ccccc1, the inhibition is reported as 26.8%. Work on COc1ccc(SCC(=O)c2cc(C)c(OC(=S)N(C)C)c(C)c2)cc1 yielded an inhibition of -46.3%. CC1CC2=C(NC(=S)NC2c2cccc(F)c2)/C(=C/c2cccc(F)c2)C1 (stereo not drawn) gave an inhibition of 4.5%. For CC(=O)c1c(C)nn(CCC(=O)O)c1C, the inhibition was 18.3%. With COCC1CCN(C(=O)c2cc(COc3ccc(-n4cncn4)cc3)on2)C1 (stereo not drawn) the inhibition was -15.5%. With CC1(C)CC(=O)CC(=Nc2ccc3[nH]c(=O)[nH]c3c2)C1 the inhibition was 17.9%. Compound NC(=S)Nc1ncc(C(F)(F)F)cc1Cl has an inhibition of -71.5% [at 20 µM]. O=C(NCc1ccccc1Cl)c1cc(=O)[nH]c2ccccc12 was tested, and the inhibition was 4.5%. Work on COc1ccc(C(=O)/C=C/C(=O)N(Cc2ccccc2)C(C(=O)NC2CCCCC2)c2ccncc2)c(O)c1 (stereo not drawn) yielded an inhibition of 9.1%. Oc1[nH]c2ccccc2c1N=NC(=S)NCC1CCCO1 (stereo not drawn) gave an inhibition of -22%. In the case of COc1ccc(NC(=O)c2ccccc2)cc1NS(=O)(=O)c1ccc(F)cc1, the inhibition is reported as -5%. In the case of O=C1CCC([N+](=O)[O-])C(c2ccc(Cl)cc2)N1 (stereo not drawn), the inhibition is reported as -23.8%. With O=C(CN(C(=O)CCC(=O)Nc1nccs1)c1ccc2c(c1)OCO2)NCc1ccc(F)cc1 the inhibition was -0.7%. CC1CCN(C(=O)COc2ccc3ccccc3c2Br)CC1 gave an inhibition of -12.2%. In the case of N#C/C(=C\c1ccco1)C(=O)NCc1ccccc1, the inhibition is reported as 7.2%. For CCCC1=C(C(=O)OCC)C(c2c(C)nn(-c3ccccc3)c2Cl)C(C#N)=C(N)O1 (stereo not drawn), the inhibition was -61.5%. Compound CCCCN(Cc1cc2cc(OC)ccc2[nH]c1=O)S(=O)(=O)c1ccc(C)cc1 has an inhibition of -44.3% [at 20 µM]. Compound Oc1[nH]c2ccccc2c1C=Nc1ccc2c(c1)OCCO2 has an inhibition of 0.8%. In the case of CC(CCc1ccccc1)NC(=O)c1ccc(NC(=O)c2ccc(Cl)cc2Cl)cc1 (stereo not drawn), the inhibition is reported as 26.3%. In the case of CSCCNC(=O)c1ccc(OC2CCN(S(=O)(=O)N(C)C)CC2)cc1, the inhibition is reported as 11.7% [at 20 µM]. For CCO/C(=C/c1sc2ccc(OC)cc2[n+]1CCCS(=O)(=O)[O-])CC, the inhibition was 2.7%. For O=C(Nc1nnc(C2=COCCO2)o1)c1ccc(Cc2ccccc2)cc1, the inhibition was -22.6% [at 20 µM]. CC(CCc1ccccc1)NC(=O)c1cccc(F)c1 (stereo not drawn) showed an inhibition of -19.3% [at 20 µM]. With Cc1nc2c(-c3ccccc3)c(C)[nH]n2c(=O)c1Cc1ccccc1 the inhibition was -10.5% [at 20 µM]. With CCCCCn1c(SCCCC)nc2c1c(=O)[nH]c(=O)n2C the inhibition was -43.8%. CCN(CC)C(=O)Oc1ccc(Cl)c2cccnc12 gave an inhibition of 16.1% [at 20 µM]. Oc1c(CN2CCc3ccccc3C2)cc(Cl)c2cccnc12 gave an inhibition of -4%. Work on O=C(c1ccc(-c2ccccc2)cc1)c1ccc([N+](=O)[O-])cc1 yielded an inhibition of -69.2%. COc1cc(-c2[nH]ncc2CN2CCN(Cc3cccs3)CC2)cc(OC)c1OC was tested, and the inhibition was -18.5%. Work on CCOC(=O)c1cc2c(ccc3ccccc32)oc1=O yielded an inhibition of -26.8% [at 20 µM]. For CCCCN(CCCNC(=O)C1CCN(S(=O)(=O)N2CCOCC2)CC1)Cc1ccccc1, the inhibition was 28.7%. Cc1ccc(Cc2cnc(NC(=O)c3cccs3)s2)cc1 showed an inhibition of -17.2%. Work on O=C(CSc1ccc2nnc(-c3ccccn3)n2n1)NCc1ccco1 yielded an inhibition of -19.3%. Cc1[nH][nH]c(=O)c1C(c1c(C)[nH][nH]c1=O)c1cn(Cc2ccc(Cl)c(Cl)c2)c2ccccc12 showed an inhibition of -8.7%. In the case of Cc1ccnc(NC(=O)c2sc3cc(Cl)ccc3c2Cl)c1, the inhibition is reported as 9.3%. With C/C(=N\Nc1nc2ccccc2[nH]1)c1ccccn1 the inhibition was 91.3% (active). For CCc1ccc(N(CC(=O)NC)S(C)(=O)=O)cc1, the inhibition was 9.3%. In the case of COc1cccc(-n2nc(C#N)c(Cl)cc2=O)c1, the inhibition is reported as 32.8%. Compound Cc1ccc(/C=C2\SC(=S)N(c3cccnc3)C2=O)cc1 has an inhibition of -11.9%. Oc1ccc2ccccc2c1/C=N/c1nccs1 showed an inhibition of -15.8%. Compound O=C1C(=O)N(CCCn2ccnc2)C(c2ccc(Br)cc2)/C1=C(\O)c1ccc2c(c1)OCCO2 (stereo not drawn) has an inhibition of -11.2%. CCNc1nc(Oc2ccc(C(=O)OC)cc2)nc(SC)n1 was tested, and the inhibition was 1.5%. For O=C(O)c1ccccc1Nc1cc(Cl)c2nonc2c1[N+](=O)[O-], the inhibition was 34.1%. For CCOc1cc(CNC2CCCC2)cc(Cl)c1OCc1ccc(F)cc1, the inhibition was -17.1%. With C/C(=C\c1ccc(F)cc1)C(=O)c1c(C)cc(C)[nH]c1=O the inhibition was 5.1%. Compound COc1ccccc1CCNC(=O)C(=O)NCC1OCCN1S(=O)(=O)c1cc(F)ccc1F (stereo not drawn) has an inhibition of -43.3% [at 20 µM]. Compound Cc1[nH]n(-c2ccccc2)c(=O)c1/C=N/N1C(=O)c2ccc3c4c(ccc(c24)C1=O)CC3 has an inhibition of -2.7%. With Cc1ccc(/C=C2\SC(=S)N(c3c(C)n(C)n(-c4ccccc4)c3=O)C2=O)cc1 the inhibition was -2.4%. With C/C(=N\NC(=O)C(c1ccccc1)c1ccccc1)c1ccccn1 the inhibition was 81.1% (active). Cc1nnc(Sc2cc(NCCO)c([N+](=O)[O-])c3nonc23)s1 showed an inhibition of 17.1%. For Oc1c(C(c2ccccn2)N2CCCCC2)cc(Cl)c2cccnc12 (stereo not drawn), the inhibition was -6.4%. Cc1cccc(C)c1NC(=O)C1CCCN1S(=O)(=O)c1ccccc1 (stereo not drawn) showed an inhibition of -40.1%. Oc1c(Cl)cc(CN2CCCCC2)c2cccnc12 was tested, and the inhibition was -1.6%. O=C(CCN1C(=O)S/C(=C/c2ccc(Cl)cc2)C1=O)N1CCOCC1 showed an inhibition of 36.7%. For C=CCn1c(O)c(N=NC(=S)Nc2cccc(OC)c2)c2ccccc21, the inhibition was 52.2% (active). With CCCCn1c(-c2cccs2)nc2oc3ccccc3c(=O)c2c1=O the inhibition was 17.8%. For CN(C)S(=O)(=O)c1cccc(NC(=O)c2cc(=O)[nH]c3ccccc23)c1, the inhibition was -14.8% [at 20 µM]. CSc1sc2ccccc2[n+]1CCCS(=O)(=O)[O-] was tested, and the inhibition was 21.2%.
